Measurements: paper PMC12136788
In all, about 5,800 sequences were measured (“enrichment r”: median about 0.68, highest 2% from about 11 on). Only a selection was taken, and the highest values are over-represented in it overall.

B1: chr22:43879677:43880794:-|three_prime_utr|ENSG00000100341|control|control|control (ssRNA)
RNA: GGGAGUUCUACAGUCCGACGAUCGAGAAAGGAGGACAGCCACAGAGACACAUGUCUUACUUUCAGAAUUUCCACGGGGGGACUAGGAGGGCAGCAUUGCUGGGGAGAGGGGCUCCUGUUCUGCCGUGGAGCUGCCCACGGAGCCAACAGAGGAUUGAGCAUCA
B2: chr3:115809552:115809653:-|3pUTR|ENSG00000185565|unk|total|mutant (ssRNA)
RNA: GGGAGUUCUACAGUCCGACGAUCCUCCCUCACCUCUCCUCACCUCCACCCCCUCCCCAGAGCACCCGUCAUGCCGCAAAUGCCCGGAAGUGCCAUUUUCAUUUUCUCCACUGUGCGUGUGUGCUCAAGUCUUUCGCUCUCACGCAACAGAGGAUUGAGCAUCA
B3: chr4:145760401:145760502:-|3pUTR|ENSG00000151612|unk|FALSE|unique (ssRNA)
RNA: GGGAGUUCUACAGUCCGACGAUCUCCGUACUUUUCUCUGAAAGGAAUCUUGUCUUGUUAAACCCUAAAGAGAGUGUCCUUAAUAGCAAUCAGCACUUGUAAGCUUAUAUACUGGUGCAUUUGGUUUUCUGUUGGGUGAAUGCGCAACAGAGGAUUGAGCAUCA
B4: chr17:27756765:27757353:-|three_prime_utr|ENSG00000007171|control|control|control (ssRNA)
RNA: GGGAGUUCUACAGUCCGACGAUCCAAGUCUUAUUUCCUCAACGUUGCUCCCCAUCAAGCCCUUUACUUGACCUCCUAACAAGUAGCACCCUGGAUUGAUCGGAGCCUCCUCUCUCAAACUGGGGCCUCCCUGGUCCCUUGGAGCAACAGAGGAUUGAGCAUCA
B5: chr1:160214333:160214525:+|3pUTR|ENSG00000162734|msi1|FALSE|unique (ssRNA)
RNA: GGGAGUUCUACAGUCCGACGAUCCUACAGUGUUUUCCUUUGCACCGAUCCCCACCCCAAUUCAAUCCCGGAAGGGACUUACUUAGGAAACCCUUCUUUACUAGAUAUCCUGGCCCCCUGGGCUUGUGAACACCUCCUAGCCACCAACAGAGGAUUGAGCAUCA
B6: chr12:56205560:56205676:-|3pUTR|ENSG00000181852|unk|FALSE|unique (ssRNA)
RNA: GGGAGUUCUACAGUCCGACGAUCCUCUUGUGGCACAGGCCAUAAUUGUUCCAUAGACCCCUCUCUAGCCCUGUGACUGUAGUUAGUUACUUUGAUAAUUUUCUUUGGCCAUUGUUUGUUUAUAUUUCACAAACUCCACCUACUCAACAGAGGAUUGAGCAUCA
B7: chr19:3536616:3536717:+|3pUTR|ENSG00000105325|msi1|total|mutant (ssRNA)
RNA: GGGAGUUCUACAGUCCGACGAUCACCGCCGCAGGGCCAGGCGGACGGCGUGAGGUUUGUGUUGGGGCUGGUUCUGCCCAUGCCCGGGGGUGGGGGAGCUCCCAGGACAGACCAGCCUUGUUUCUCAUGUAAUGCAGUGACGCUCAACAGAGGAUUGAGCAUCA
B8: chr20:63933867:63933968:+|3pUTR|ENSG00000101152|msi1|FALSE|unique (ssRNA)
RNA: GGGAGUUCUACAGUCCGACGAUCAUCAGAGUGGGCCCCUUGCCAGGUGGCUUUUCAGUUACAGAGUCCAGUGGACCAUUUUGUAGAACCAUGCAGCUCCCUGCGGAAGGUGGGGUAGGGUGGGAAAGAGGAGCAGGUCUGGAGCAACAGAGGAUUGAGCAUCA
B9: chr17:49053040:49053141:+|3pUTR|ENSG00000159217|unk|FALSE|unique (ssRNA)
RNA: GGGAGUUCUACAGUCCGACGAUCCUCAGCUCCUGUGAGGGGUCUGGUUAGGAGAGAGCCAUUUUUAAGGACAGGGAGUUUUAUAGCCCUUUUCUACUUUCCUCCCCUCCUCCCAGUCCUUAUCAAUCUUUUUUCCUUUUUCCUCAACAGAGGAUUGAGCAUCA
B10: chr15:74955373:74955475:-|3pUTR|ENSG00000178718|unk|FALSE|unique (ssRNA)
RNA: GGGAGUUCUACAGUCCGACGAUCGGACAGUUUUCCUUUCUAGUUUUCUUUCCCCUGCUUCAGAGGAGCAUCUCUGAGGGUUCUAGCUCUUUUAACACCCCUUUUCCCCCUGCUGGCCCAGAGGGAGACCCAGGACUGAACUCUCAACAGAGGAUUGAGCAUCA
B11: chr19:12699869:12699961:-|3pUTR|ENSG00000105576|msi1_unk|FALSE|overlapping (ssRNA)
RNA: GGGAGUUCUACAGUCCGACGAUCGAGGGUGGGGGUGUAGUUACUUCCCAGUUGGCCAGAAAACUGGGCCUUGCAGACCCCCUUAGCAUUUUUUCCCUUUUUUUCCUUCCCUGCUUUCUACUUCUUUGGGGAGCCCCUUGUGUUCAACAGAGGAUUGAGCAUCA
B12: chr11:2944997:2945113:-|3pUTR|ENSG00000205531|unk|FALSE|unique (ssRNA)
RNA: GGGAGUUCUACAGUCCGACGAUCCUGUGUAGAGUAGGGCCCUGUUCUCCUUAGGAUGUUGCUUCUUGAUUUUUUUUUUUUUUUAGGGGUGGGUCAGGGUUGUGACACACCAGCCCAGGUGAGAGCUGCUGCGGGUCACCUCAUCAACAGAGGAUUGAGCAUCA
B13: chr17:50110931:50111032:+|3pUTR|ENSG00000005882|unk|FALSE|unique (ssRNA)
RNA: GGGAGUUCUACAGUCCGACGAUCUGUGCCCAGACAUGUGUGCUCAGGGUGGCUUUCUCCCUAGGACCUUCUGUGUAUAUAGUUAGUUUUAUAACCCUGAAUGCCCCCACCCUUCCCCUAAGCACACAGGGGUUAAAGCUGUGUCAACAGAGGAUUGAGCAUCA
B14: chr12:53210768:53210868:-|3pUTR|ENSG00000172819|msi1_unk|FALSE|overlapping (ssRNA)
RNA: GGGAGUUCUACAGUCCGACGAUCAGGGGGGAUGCUGCUUAGCUGAUCCCGCCCUGACCCAGAGGAAGCCUCUAUUUAUUUAUUAGCUUUUGUUUACACCGUGGAAUUGACCCCUUCCUCCAGGGGUCUUGGGUGGGGGAGCCCCAACAGAGGAUUGAGCAUCA
B15: chr4:48579112:48579224:-|CDS|ENSG00000075539|unk|FALSE|bound_elsewhere (ssRNA)
RNA: GGGAGUUCUACAGUCCGACGAUCCUCUAUUGCCCUAGCUCGAUAGAUUUACAAACUUUAGCAGAAUGGAACUCUUCUCCUAUUAGCCACCAGUUUGAUGUGAUUAGUCCAUCACAUAUAUGGAUAUUUGCACAUGUGACCCAACAACAGAGGAUUGAGCAUCA
B16: ENSG00000136451:be:win_3701|3pUTR|ENSG00000136451|bound_else_gene|NA|bound_elsewhere_windowed (ssRNA)
RNA: GGGAGUUCUACAGUCCGACGAUCUCUCUGGUGGGCUGGCAGUCAUAAUUCACAAUUCAGACAGCCCAGGCUUCCUCCACAGUGGUCCAAGGAGCAGUCCUCAGUGGGGGCAGGUGUGGGCCCUACCCCUAAGCUAGAAUGUGGCAACAGAGGAUUGAGCAUCA
B17: ENSG00000107863:be:win_451|CDS|ENSG00000107863|bound_else_gene|NA|bound_elsewhere_windowed (ssRNA)
RNA: GGGAGUUCUACAGUCCGACGAUCUUGGAACUUAGUGUUAUGCCAAAAGAUGAAGACAUUCUCCAAGUGCUACAGUUUACAAAGGAUGUCACAGCACUGGCAUAUUCUCAAGAUGCCUACCUGAAAGGCAACGAAGCUUAUAGCCAACAGAGGAUUGAGCAUCA
B18: chr9:96387934:96388035:-|3pUTR|ENSG00000165244|msi1|total|mutant (ssRNA)
RNA: GGGAGUUCUACAGUCCGACGAUCAAUAUUUUGUAAAUAUGGACUGCACAGUACAGGGCCGAAAACUACAUAUUGUGGGAAGCCCGAUUUUGCAAGUUUAAUGCAUUCAUUGGAAGCAGUUCUCACAGGAAGCACUUUCUGAAUCAACAGAGGAUUGAGCAUCA
B19: chr20:32237940:32238012:+|3pUTR|ENSG00000101346|msi1_unk|FALSE|overlapping (ssRNA)
RNA: GGGAGUUCUACAGUCCGACGAUCUUUCAAAGAUACAAAUAUUUACAUAGUUUUAAUCAUGUAAUAUAUACAAUUUAAUGUCCUAGUGUUUUACUUAAUAGUGUAUCAUGUUUUCCCUGUUGGUAUGUAGCCUGGAUAAAUGCUCAACAGAGGAUUGAGCAUCA
B20: chr17:3662948:3663056:-|3pUTR|ENSG00000213977|unk|total|mutant (ssRNA)
RNA: GGGAGUUCUACAGUCCGACGAUCAGUUUGAUACAAAAUGUUUUUAUCGUACUCUUUGGAGAUGCCCAUUCUACUUUUGAAUUCCGCUUUUACUAAUUCGCAUCUGGAAGCUCAGCAAGUGCACAAGCCUUACUUUGGUUACCGCAACAGAGGAUUGAGCAUCA
B21: chr5:76617584:76618642:-|CDS|ENSG00000164220|control|control|control (ssRNA)
RNA: GGGAGUUCUACAGUCCGACGAUCUGAUGGCUUAUAUUUUAUAUAUCUCAUAGCUUUGUGCCUGGGUAGUCUUAAUAGUUGCUUAGAUCCAUUCCUUUAUUUUCUCAUGUCAAAAACCAGAAAUCACUCCACUGCUUACCUUACCAACAGAGGAUUGAGCAUCA
B22: chr4:168927217:168927233:+|3pUTR|ENSG00000129116|msi1_unk|total|mutant (ssRNA)
RNA: GGGAGUUCUACAGUCCGACGAUCAACCACCCAAAUGACCAAGGCAUAUACCGUAUUUGGAGGAAUCAGGGGUUUGGAAGGAGCCGGGAGGAGAAUGAAGGAAAAUGCAACCAGCAUGAUUACCGUGUGUUCAUUCCGAUAAAACAACAGAGGAUUGAGCAUCA

Molecular target: T1, UNK ZnF1-6 (called full-length) (human, UniProt Q9C0B0 30-357)
T1 sequence: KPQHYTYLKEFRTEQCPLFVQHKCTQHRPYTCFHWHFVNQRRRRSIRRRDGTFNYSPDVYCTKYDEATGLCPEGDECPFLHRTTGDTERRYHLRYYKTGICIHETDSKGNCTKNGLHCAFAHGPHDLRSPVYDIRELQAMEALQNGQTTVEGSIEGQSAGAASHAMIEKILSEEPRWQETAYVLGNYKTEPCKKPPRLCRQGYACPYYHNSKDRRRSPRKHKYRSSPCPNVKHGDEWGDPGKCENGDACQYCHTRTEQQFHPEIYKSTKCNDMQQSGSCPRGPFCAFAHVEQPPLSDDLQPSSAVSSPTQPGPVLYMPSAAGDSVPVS
Assay: nsRBNS (natural sequence RNA bind-n-seq); RBNS binding buffer (assumed for nsRBNS): 25 mM Tris pH 7.5, 150 mM KCl, 3 mM MgCl2, 0.01% Triton X-100, 500 ug/ml BSA, 20 U/ml SUPERase-In, 4 C; UNK is unkempt and MSI1 is Musashi-1; names of the RNAs are library labels; protein concentration not given here; high values mean tight binding

| Binder | binding signal [enrichment R] |
| --- | --- |
| B1 | 1.05 |
| B2 | 1.88 |
| B3 | 0.364 |
| B4 | 0.605 |
| B5 | 2.33 |
| B6 | 33.5 |
| B7 | 0.79 |
| B8 | 1.29 |
| B9 | 3.9 |
| B10 | 10.8 |
| B11 | 15.5 |
| B12 | 22 |
| B13 | 6.79 |
| B14 | 2.83 |
| B15 | 1.85 |
| B16 | 0.776 |
| B17 | 0.399 |
| B18 | 0.299 |
| B19 | 4.06 |
| B20 | 0.437 |
| B21 | 4.63 |
| B22 | 0.58 |
